Reference: the supplement of paper PMC12582362
Structures can show the parent of a compound that is named as a salt. The whole screen tested about 1,500 compounds, of which about 30 (2%) showed activity. The list comes from a sample in which actives are over-represented; it also holds similar structures and randomly drawn compounds. A number with no mark means an inactive call.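 How the source made its calls: active = robust z-score below -2; a few such results were not called.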

The compounds below were run on optoTopBP1 Flp-In 293 T-REx (HEK293) cells (assay: light-induced TopBP1 condensate (nuclear foci) count, plate-normalised robust z-score vs non-control wells; higher = more TopBP1 condensates (negative = condensation inhibitor), active = hit call of the paper). Conditions: 10 µM; incubation time 2 h.

SMILES	light-induced TopBP1 condensate (z-score)
Cc1c(Cl)cccc1Nc1ccccc1C(=O)O [Tolfenamic acid]	-0.245
CN(c1nccc(=O)[nH]1)C1CCN(c2nc3ccccc3n2Cc2ccc(F)cc2)CC1 [Mizolastine]	-0.786
C#C[C@]1(O)CC[C@H]2[C@@H]3CCC4=CCCC[C@@H]4[C@H]3CC[C@@]21C [Lynestrenol]	1.39
CN(C)C(=N)NC(=N)N [Metformin hydrochloride]	-0.726
COC(=O)Nc1nc2cc(C(=O)c3cccs3)ccc2[nH]1 [Nocodazole]	-1.07
CCCCC1=NC2(CCCC2)C(=O)N1Cc1ccc(-c2ccccc2-c2nnn[nH]2)cc1 [Irbesartan]	-0.971
Oc1c(I)cc(Cl)c2cccnc12 [Clioquinol]	-0.446
COc1cccc2c1C(=O)c1c(O)c3c(c(O)c1C2=O)C[C@@](O)(C(=O)CO)C[C@@H]3O[C@H]1C[C@H](N)[C@@H](O)[C@H](C)O1 [Epirubicin hydrochloride]	-3.05 (active)
CCOc1ccc2nc3cc(N)ccc3c(N)c2c1 [Ethacridine lactate]	0.0605
Cc1ncc([N+](=O)[O-])n1CC(C)O (stereo not drawn) [Secnidazole]	0.994
COc1cc(C(=O)NC2CCCNC2)cc(OC)c1OC (stereo not drawn) [Troxipide]	-0.997
CC(=O)CC(c1ccccc1)c1c(O)c2ccccc2oc1=O (stereo not drawn) [Warfarin]	0.476
CC(=O)OC[C@H]1O[C@@H](n2ncc(=O)[nH]c2=O)[C@H](OC(C)=O)[C@@H]1OC(C)=O [Azaribine]	0.84
O=C(O)COc1nn(Cc2ccccc2)c2ccccc12 [Bendazac]	-0.242
CCCCC(CC)CNC(=N)NC(=N)NCCCCCCNC(=N)NC(=N)NCC(CC)CCCC (stereo not drawn) [Alexidine dihydrochloride]	-0.446
CCN(CCO)CCCC(C)Nc1ccnc2cc(Cl)ccc12 (stereo not drawn) [Hydroxychloroquine sulfate]	-1.68
O=C(Cn1c(=O)sc2ccc(Cl)cc21)N1CCN(CCO)CC1 [Tiaramide Hydrochloride]	0.609
Cn1nnc2c(C(N)=O)ncn2c1=O [Temozolomide]	-0.835
CC1(C)O[C@@H]2C[C@H]3[C@@H]4CCC5=CC(=O)C=C[C@]5(C)[C@H]4[C@@H](O)C[C@]3(C)[C@]2(C(=O)CO)O1 [Desonide]	-0.951
CCOC(=O)c1c(N)sc2c1CCN(Cc1ccccc1)C2 [Tinoridine hydrochloride]	0.308
CN1CCCCC1CCN1c2ccccc2Sc2ccc([S+](C)[O-])cc21 (stereo not drawn) [Mesoridazine besylate]	0.412
CNCC[C@@H](Oc1cccc2ccccc12)c1cccs1 [(R)-Duloxetine hydrochloride]	-1.75

SMILES	light-induced TopBP1 condensate (z-score)
Cc1ccc2c(Cl)cc(Cl)c(O)c2n1 [Chlorquinaldol]	-9.09 (active)
CC(=O)O[C@@]12CO[C@@H]1C[C@H](O)[C@@]1(C)C(=O)[C@H](O)C3=C(C)[C@@H](OC(=O)[C@H](O)[C@@H](NC(=O)OC(C)(C)C)c4ccccc4)C[C@@](O)([C@@H](OC(=O)c4ccccc4)[C@H]21)C3(C)C [Docetaxel]	-1.72
O=C1CN2Cc3c(ccc(Cl)c3Cl)N=C2N1 [Anagrelide]	-0.566
O=C(CCCl)NCc1ccccc1 [Beclamide]	0.736
CC(=O)OC[C@H]1O[C@@H]([S-])[C@H](OC(C)=O)[C@@H](OC(C)=O)[C@@H]1OC(C)=O.CCP(CC)CC.[Au+] [Auranofin]	-4.74 (active)
NCCCC(O)(P(=O)(O)O)P(=O)(O)O [Alendronate sodium]	-0.706
CC(=O)OCC(=O)[C@@]12OC3(CCCC3)O[C@@H]1C[C@H]1[C@@H]3CCC4=CC(=O)C=C[C@]4(C)[C@@]3(F)[C@@H](O)C[C@@]12C [Amcinonide]	0.776
COc1c(O)cc2c(c1O)[C@@H]1O[C@H](CO)[C@@H](O)[C@H](O)[C@H]1OC2=O [Bergenin]	-0.755
CC(C)Nc1cccnc1N1CCN(C(=O)c2cc3cc(NS(C)(=O)=O)ccc3[nH]2)CC1 [Delavirdine]	0.915
CC(=O)Nc1c(I)c(NC(C)=O)c(I)c(C(=O)O)c1I [Diatrizoic acid dihydrate]	-0.965
O=C(CCCCC(=O)Nc1c(I)cc(I)c(C(=O)O)c1I)Nc1c(I)cc(I)c(C(=O)O)c1I [Iodipamide]	-0.465
NC(=O)c1ncn([C@@H]2O[C@H](CO)[C@@H](O)[C@H]2O)c1O [Mizoribine]	-0.419
CO[C@H]1/C=C/O[C@@]2(C)Oc3c(C)c(O)c4c(c3C2=O)C2=NC3(CCN(CC(C)C)CC3)NC2=C(NC(=O)/C(C)=C\C=C\[C@H](C)[C@H](O)[C@@H](C)[C@@H](O)[C@@H](C)[C@H](OC(C)=O)[C@@H]1C)C4=O [Rifabutin]	-0.0256
CO[C@@]12[C@H](COC(N)=O)C3=C(C(=O)C(C)=C(N)C3=O)N1C[C@@H]1N[C@@H]12 [Mitomycin C]	-0.867
C[C@H](O)[C@H](O)[C@H]1CNc2[nH]c(N)nc(=O)c2N1 [Sapropterin dihydrochloride]	0.574
OC[C@H]1O[C@@H](c2ccc(Cl)c(Cc3ccc(O[C@H]4CCOC4)cc3)c2)[C@H](O)[C@@H](O)[C@@H]1O [Empagliflozin]	0.47
CC1=C(C)C(=O)C(C(CCCCCC(=O)O)c2ccccc2)=C(C)C1=O (stereo not drawn) [Seratrodast]	-1.1
CCN1CCN(Cc2ccc(Nc3ncc(F)c(-c4cc(F)c5nc(C)n(C(C)C)c5c4)n3)nc2)CC1 [Abemaciclib]	-0.486
O=C1c2cccc(O)c2C(=O)c2c(O)cccc21 [1,8-Dihydroxyanthraquinone]	-2.97 (active)
CCc1c2c(nc3ccc(OC(=O)N4CCC(N5CCCCC5)CC4)cc13)-c1cc3c(c(=O)n1C2)COC(=O)[C@]3(O)CC [Irinotecan hydrochloride trihydrate]	1.07
CC(C)=C/C(C)=N/Nc1nncc2ccccc12 [Budralazine]	-0.574
